For 40 compounds, outcome and AC50 results are on record in PubChem BioAssay (EPA / NIEHS).

The source made the active and inactive calls. Rule for the calls: active = hit-call score of the fitted dose curve at least 0.9, where 1 is the maximum; inactive = score below 0.9.

Read-out in this assay: Urokinase-type plasminogen activator receptor (uPAR), PLAUR (gene 5329)
Nature of the assay: BSK_4H_uPAR: BioMAP Diversity Plus: 4H Assay for Urokinase-type plasminogen activator receptor (uPAR) Biomarker Activity (AID 2283030). Particulars: primary human endothelial cells (HUVEC); actives raise or lower the signal. Here is the method: BSK_4H is a cell-based, multiplexed-readout assay that uses umbilical vein endothelium, a human vascular primary cell, with measurements taken at 24 hours after chemical dosing in a 96-well plate.BSK_4HAR is an assay component measured in the BSK_4H assay. It measures uPAR antibody related to regulation of gene expression using ELISA technology.Data from the assay component BSK_4HAR was analyzed into 1 assay endpoint. This assay endpoint, BSK_4HAR, was analyzed with bidirectional fitting relative to DMSO as the negative control and baseline of activity. Using a type of binding reporter, gain or loss-of-signal activity can be used to understand changes in the signaling as they relate to the gene PLAUR. Furthermore, this assay endpoint can be referred to as a primary readout, because this assay has produced multiple assay endpoints where this one serves a signaling function. To generalize the intended target to other relatable targets, this assay endpoint is annotated to the cytokine intended target family, where the subfamily is plasmogen activator.
The levels of cell surface (or secreted, indicated by the prefix "s") biomarker endpoints were measured by ELISA. Overt cytotoxicity to cells in confluent adherent cultures (all systems other than the BT system) was assessed by measuring total protein levels using sulforhodamine B (SRB) staining in parallel cultures at the time of biomarker measurements, indicated as SRB endpoints. For proliferation assays for adherent cell types, individual cell types are cultured at sub-confluence and relative cell numbers quantified by SRB staining at time points optimized for each system (48 h: 3C and CASM3C systems; 72 h: BT and HDF3CGF systems; 96 h: SAg system). SRB was performed by staining cells with 0.1% SRB after fixation with 10% TCA and reading wells at 560 nm.Viability and proliferation of PBMC (T cells) was quantified by Alamar Blue reduction for the SAg and BT systems. For PBMC viability (referred to as PBMC Cytotoxicity within the assay endpoint names), cells were plated (75,000/well in a 96-well plate) and then chemical samples added for 1 h before addition of activators, SEB and TSST-1 (20 ng/mL final concentration each). Cells were incubated for 90 h. Then, Alamar Blue (20 uL/well) (Invitrogen, Cat DAL1100) was added for 6 h, and the plates were read with a fluorescence microplate reader at 546/580 nm (excitation/emission). For PBMC proliferation, cells were plated and activated as above but incubated for only 16 h prior to addition of Alamar Blue. Plates were read after 6 h.
As for `COC(=O)c1ccccc1O`, the outcome was inactive.

Turning to `C[C@](N)(Cc1ccc(O)c(O)c1)C(=O)O`, the outcome was inactive. As for `C1N2CN3CN1CN(C2)C3`, the outcome was inactive. Regarding `O=C1CCCCCN1`, the outcome was inactive. Same read-out and setting: the entry for `CN(C)c1ccc(N=NS(=O)(=O)O)cc1` is “inactive”. Take `O=c1[nH]c2ccc(S(=O)CCN3CCC(Cc4ccc(F)cc4)CC3)cc2o1` (stereo not given): the half-maximal activity concentration (AC50) is 12.8 µM (active). For the compound `CC(=O)c1ccc2c(c1)[C@H](NC(=O)c1ccc(F)cc1)[C@@H](O)C(C)(C)O2`, the outcome was inactive. Take `COc1cccc(-c2ccc(/C=C\CN3CCCCCC3)cc2Cl)c1`: the AC50 was 26.9 µM (active). As to `CC(C)(O)c1coc(S(=O)(=O)NC(=O)Nc2c3c(cc4c2CCC4)CCC3)c1`, the outcome was inactive. On to `Clc1nc(Cl)c(Cl)c(Cl)c1Cl`, for which the result was inactive. Take `COC(=O)c1c(Cl)c(Cl)c(C(=O)OC)c(Cl)c1Cl`: the outcome was inactive.

Take `Nc1nc2ncc(CNc3ccc(C(=O)N[C@@H](CCC(=O)O)C(=O)O)cc3)nc2c(=O)[nH]1`: the outcome was inactive. Still for that read-out and setting: as for `CC(=O)OCCC(C)C`, the entry is “inactive”.

For `CCn1nc(Cc2ccccc2)cc1C1CCN(C[C@H]2C[C@H](N(C)[C@@H](C(=O)O)C(C)C)C[C@@H]2c2cccc(F)c2)CC1`, the result was inactive. In the case of `O=C(CCCCCCCCc1cccnc1)N1CCC(C=C(c2ccccc2)c2ccccc2)CC1`, the AC50 is 11.2 µM (active).

As for `COc1ccc2sc(C(=O)Nc3nnn[nH]3)c(OC(C)C)c2c1`, the AC50 is 12.7 µM (active). As to `CN(C)c1ccc(Cc2ccc(N(C)C)cc2)cc1`, the result was inactive. For `O=P(OC(CCl)CCl)(OC(CCl)CCl)OC(CCl)CCl`, the outcome was inactive. In the case of `CCCN(C1CCN(C(=O)C2CCNCC2)CC1)[C@@H]1CCc2ccc(OC)cc2C1`, the result was inactive. Turning to `CCOc1cccc(-n2cc(C(=O)N3CCN(c4cc(C(=O)O)c5ccccc5c4)CC3)nc2-c2ccc(C)cc2)c1`, the AC50 was 12.7 µM (active).

With `O=C(O)c1cc(N=Nc2ccc(S(=O)(=O)Nc3ccccn3)cc2)ccc1O`, the result was inactive. For the compound `O=C(O)CCN(C1(C(=O)NO)CCCC1)S(=O)(=O)c1ccc(Oc2ccc(F)cc2)cc1`, the outcome was inactive. The same measure, in the same setting: the entry for `Cc1ccc(C)c(O)c1` is “inactive”; for `CCN(C(=O)c1cc(C)cc(OC[C@H](C)Nc2ccncc2)c1)C(C)C` it is “inactive”.

On to `On1ccccc1=S`, for which the concentration at half-maximal activity (AC50) is 19.8 µM (active). Take `O=C(O)CC(O)C(=O)O` (stereo not given): the outcome was inactive.

Turning to `O=C(OC[C@H]1O[C@@H](OC(=O)c2cc(O)c(O)c(OC(=O)c3cc(O)c(O)c(O)c3)c2)[C@H](OC(=O)c2cc(O)c(O)c(OC(=O)c3cc(O)c(O)c(O)c3)c2)[C@@H](OC(=O)c2cc(O)c(O)c(OC(=O)c3cc(O)c(O)c(O)c3)c2)[C@@H]1OC(=O)c1cc(O)c(O)c(OC(=O)c2cc(O)c(O)c(O)c2)c1)c1cc(O)c(O)c(OC(=O)c2cc(O)c(O)c(O)c2)c1`, the AC50 was 3.15 µM (active).

For the compound `O=C1CCC(N2C(=O)c3ccccc3C2=O)C(=O)N1` (stereo not given), the result was inactive.

For the compound `CC(=O)OC[C@H]1O[C@@](COC(C)=O)(O[C@H]2O[C@H](COC(C)=O)[C@@H](OC(C)=O)[C@H](OC(C)=O)[C@H]2OC(C)=O)[C@@H](OC(C)=O)[C@@H]1OC(C)=O`, the outcome was inactive.

On to `Cc1[nH]cnc1C[C@H]1CCc2c(C)c3ccccc3n2C1=O`, for which the concentration at half-maximal activity (AC50) was 22.5 µM (active). Turning to `Oc1ccc2c(c1)-c1ccccc1C2`, the result was inactive. On the same count and under the same terms, as for `O=C(NS(=O)(=O)/C=C/c1ccccc1)c1ccc(F)cc1Cl`, the entry is “inactive”; as for `NC(=O)NO`, “inactive”; as for `CC[C@H]1CC[C@H](NCc2cc3c(cc2OC)[C@H]2C[C@H]2C(=O)N3C)[C@H](c2ccccc2)N1`, “inactive”. Still for that read-out and setting: the entry for `Cc1ccc(N)cc1O` is “inactive”; for `CCNc1ccccc1` it is “inactive”. Same read-out and setting: the entry for `CCOCCO` is “inactive”; for `CC(C)CCCCCCOC(=O)c1ccc(C(=O)OCCCCCCC(C)C)c(C(=O)OCCCCCCC(C)C)c1` it is “inactive”. `CCCCC(CC)COC(=O)c1ccc(C(=O)OCC(CC)CCCC)cc1` (stereo not given): the result was inactive. On the same count and under the same terms, the entry for `CC(C)=CCC/C(C)=C\CO` is “inactive”.

As usually defined, the AC50 is the concentration at which the activity in the assay is half-maximal.
